Screening results (PubChem)
TRPV1 PAM: potentiators of human vanilloid receptor 1 (TRPV1); Q8NER1; TRPV1-expressing cells, Fluo-8 calcium influx, capsaicin EC20 potentiation; potentiation, % at 8.33 µM; hit rate 0.02% among 320,000; AID 540277; in the data active = potentiation above about 80%; inconclusive = between about 30% and that limit; note: 0% is about no effect
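Fluo-8 calcium influx in TRPV1-expressing cells, kinetic read (ex 480/em 520 nm). Compound added and read 3 min for agonist activity, followed by capsaicin at EC20 final and 2 min further read for enhancement.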
KCNH2 3.1 inh: blocks the human KCNH2 3.1 channel isoform; hit rate 0.95% among 340,000; U2OS KCNH2 3.1, thallium flux FluxOr; active compounds read low; activity change, % (tested at about 1.8 µM);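 active = maximum activity change below -70%; inconclusive = maximum activity change from -70% to -50%; inactive = maximum activity change above -50%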;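 note: thallium influx rate constant from kinetic fluorescence after stimulation buffer; % is set by controls: 0 for no effect and ±100 for the full control effect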
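Thallium flux read-out: FluxOr dye with Red40 quencher in HBSS/HEPES, 45 min at RT. Rate constants from kinetic reads were normalized to positive and negative DMSO controls. Cells: U2OS virally expressing the 3.1 isoform.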
MBNL1 CUG block: MBNL1-poly(CUG) RNA binding inhibition; Q9NR56; TR-FRET MBNL1-His/biotin-(CUG)12 binding, 665/545 ratio; Potency, µM (highest dose often 57.5 µM), for the others: at the top dose activity change, negative = inhibition, most hits filed as inhibitors; hit rate 0.036% among 280,000; active = well fitted inhibition curve with a large enough effect in the signal ratio, with a control signal flat, not every such curve was filed as active; inconclusive = small, poorly fitted or top-dose-only effect, or effect the other way, or a change in a side signal; inactive = no such curve, though single readings can be large or run the other way; the % refers to the signal ratio; note: potency is the fitted concentration of half-maximal effect; % is set by controls: 0 for no effect and ±100 for the full control effect
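MBNL1-His + Biotin-(CUG)12, cpd titration 92 nM–58 uM; Tb anti-His Ab 0.055 ng/ul, SA-XL665 5 nM (final); 60 min RT; ratiometric 665/545 nm, Ex 340 nm; normalized to buffer and full-complex controls.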
hERG WT inh: blocks the wildtype human KCNH2 potassium channel; Q12809; U2OS, BacMam KCNH2, thallium flux FluxOr; active compounds read low; activity change, % at 1.84 µM; hit rate 0.37% among 340,000; AID 720551;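 active = maximum activity change below -70%; inconclusive = maximum activity change between -70% and -50%; inactive = maximum activity change above -50%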; note: % is set by controls: 0 for no effect and ±100 for the full control effect
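U2OS cells transduced with wild-type KCNH2 virus are loaded with FluxOr dye for 45 min, and thallium flux is measured in kinetic reads before and after stimulation buffer. Rate constants are normalized to DMSO controls.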
TRPV1 ag: activates the human vanilloid receptor TRPV1; TRPV1-expressing cells, Fluo-8 calcium influx, agonist mode; Q8NER1; activation, % at 8.33 µM; hit rate 0.19% among 320,000; in the data active = activation above about 80%; inconclusive = between about 30% and that limit; note: 0% is about no effect
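Fluo-8 calcium influx in TRPV1-expressing cells, kinetic read (ex 480/em 520 nm). Compound added and read 3 min for agonist activity, followed by capsaicin at EC20 final and 2 min further read for enhancement.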
* hit, by the source's call; ? = inconclusive; nt = not tested or not shown; ! = not confirmed by another sample. An excerpt weighted towards active compounds, which were near 1.3% of everything screened.

SMILES	TRPV1 PAM	KCNH2 3.1 inh	MBNL1 CUG block	hERG WT inh	TRPV1 ag
CN(C)C(CNC(C(=O)Nc1ccc([N+](=O)[O-])cc1Br)c1ccccc1)c1ccccc1 (configuration not stated)	-2	-85*	?	-24	1
CCN(C[C@H]1N[C@@](CC)(C(=O)OC)[C@H]2C(=O)N(Cc3ccccc3)C(=O)[C@@H]12)S(=O)(=O)c1ccc(OC(F)(F)F)cc1	nt	-13	nt	-277*	nt
CCc1ccc(NC(=O)C(=O)NCCN2CCN(C(=O)c3ccc(OC)cc3)CC2)cc1	nt	-97*	nt	31	nt
Cc1cccc(C)c1OCC(O)CN1CCc2ccccc2C1 (configuration not stated)	nt	-1	nt	12	nt
CC(=O)N1CCN(c2nc(CC(C)C)c3c(c2C#N)CCC3)CC1	21	-5	1%	2	93*
COc1ccc(OCC(O)CN2CCN(c3ccc(OC)cc3)CC2)cc1 (configuration not stated)	9	-18	-6%	15	-1
COc1cccc(CC2(CO)CCCN(Cc3cc(F)ccc3-n3cccn3)C2)c1 (configuration not stated)	-5	-105*	6%	?	21
O=C(NCc1ccccn1)c1cc(Cl)ccc1OCc1ccccc1	-7	-16	-2%	0	?
Cn1c(/C(C#N)=N/O)nc2ccccc21	2	-15	21%	-2	-1
CCOc1ncccc1C(=O)OCC(=O)N(CC(C)C)C1CCS(=O)(=O)C1 (configuration not stated)	-24	-7	-22%	-14	1
O=C(NCCN1CCN(c2ccc([N+](=O)[O-])cc2)CC1)NCc1ccccc1	-15	-73*	?	-10	11
Cc1nc(NC(=O)CSc2nnc(C)n2CC2CCCO2)sc1C (configuration not stated)	1	15	-3%	-188*	1
c1ccc(Nc2ncnc3sc4c(c23)CCC4)cc1	-15	11	3%	-4	?
Cc1ccc(-n2c(C(C)C)nc3oc4ccccc4c(=O)c3c2=O)cc1	-4	-33	-3%	-7	5
Cc1cccc(-n2c(N)cc(=O)nc2SCC(=O)Nc2ccccc2)c1	17	-179*	-1%	-144*	0
COc1ccc(CN2CCN(c3ncnc4scc(-c5ccc(F)cc5)c34)CC2)cc1	-1	-97*	-9%	?	-4
Cc1cc(N2CCN(S(=O)(=O)c3ccc(Cl)cc3)CC2)c2ccccc2n1	0	-95*	3%	?	-3
Cc1nn(-c2ccccc2)c(N2CCCC2)c1/C=C1\N=C(c2ccc(OC(C)C)cc2)OC1=O	6	-75*	-6%	-4	0
CN(CC(=O)Nc1ccccc1Sc1ccccc1)Cc1nc2ccccc2c(=O)[nH]1	21	-22	-4%	-26	-5
CCCCN(C)C(=O)c1nc2ccccn2c1CN1CCN(c2ncccn2)CC1	-11	1	15%	-20	-1
CCc1ccc(CNC(=O)c2ccc(OC3CCN(C(C)=O)CC3)c(OC)c2)nc1	5	-16	0%	-14	-2
C[C@H](NC(=O)N1CCn2c1nc1ccccc12)C(=O)NC1CC1	-31	-136*	-1%	-1	-6
COC(=O)c1ccccc1NC(=O)COC(=O)CO/N=C(\C)c1ccc2c(c1)OCO2	13	-2	-4%	-2	6
COc1ccc(CC(O)CC2c3c(cc4c(c3OC)OCO4)CCN2C)cc1 (configuration not stated)	4	-97*	0%	-1	1
CC1(C)Oc2ccc3ccc(=O)oc3c2C(N2CCCCC2)C1O (configuration not stated)	1	5	18%	-8	-3
CC1CCN(C(=O)COC(=O)c2c[nH]c3ccccc23)CC1	1	-24	nt	-7	4
C=CCc1cc(OC)ccc1OCC(O)CN1CCN(c2ccc(OC)cc2)CC1 (configuration not stated)	6	-82*!	6%	60	2
